The text below walks through data of PubChem BioAssay.

Results with a measured potency or affinity are listed apart. Activity calls are given as the source filed them. Unless noted, the rule behind the calls is not given here.

Sequence of Calcium-dependent protein kinase 1 (Plasmodium falciparum (isolate 3D7)) (P62344 whole entry, looked up): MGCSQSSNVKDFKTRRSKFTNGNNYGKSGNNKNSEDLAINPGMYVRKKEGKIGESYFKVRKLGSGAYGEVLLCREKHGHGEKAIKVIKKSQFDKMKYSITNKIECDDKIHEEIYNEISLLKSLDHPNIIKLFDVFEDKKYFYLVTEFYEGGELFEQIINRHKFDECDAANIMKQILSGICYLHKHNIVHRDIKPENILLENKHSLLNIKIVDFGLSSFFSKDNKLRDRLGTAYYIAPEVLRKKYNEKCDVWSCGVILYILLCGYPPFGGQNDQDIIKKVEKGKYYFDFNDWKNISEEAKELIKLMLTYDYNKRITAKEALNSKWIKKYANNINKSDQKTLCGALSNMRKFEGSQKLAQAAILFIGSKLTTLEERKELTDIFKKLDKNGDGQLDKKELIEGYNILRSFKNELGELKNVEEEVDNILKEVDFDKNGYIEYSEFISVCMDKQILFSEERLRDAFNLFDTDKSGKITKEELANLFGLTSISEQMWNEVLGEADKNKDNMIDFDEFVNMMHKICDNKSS
Sequence of Plasmodium falciparum protein kinase 6 (PK6, PF3D7_1337100) (Q8IDW1 1-305): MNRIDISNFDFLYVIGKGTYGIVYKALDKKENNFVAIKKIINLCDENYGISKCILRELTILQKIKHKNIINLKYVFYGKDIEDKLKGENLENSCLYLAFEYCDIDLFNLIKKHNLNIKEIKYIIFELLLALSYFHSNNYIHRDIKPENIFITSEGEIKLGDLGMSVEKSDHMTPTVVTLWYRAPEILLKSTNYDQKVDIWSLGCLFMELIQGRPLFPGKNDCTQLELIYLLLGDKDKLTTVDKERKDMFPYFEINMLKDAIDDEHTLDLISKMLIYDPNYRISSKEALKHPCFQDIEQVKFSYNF

One experiment concerns the target Calcium-dependent protein kinase 1 (Plasmodium falciparum (isolate 3D7)) (UniProt P62344). Briefly: PfCDPK1 kinase inhibitors, biochemical, TCAMS library (AID 1159585; cut-off not given, nearly all actives have IC50 up to about 0.98 µM;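 note: inhibitors leave more ATP so luminescence rises with inhibition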). As to conditions: recombinant PfCDPK1, Kinase-Glo ATP depletion luminescence. (In Kinase-Glo more light means more ATP remaining.)
As to `NC(N)=NC(=O)Nc1cc(F)c(Cl)c(Cl)c1`, the result was inactive.

`Cc1nc(C)c(-c2ccc(Oc3ccc(OC(F)(F)F)cc3)cc2)c(OC(=O)c2ccccc2)c1Cl`: the outcome was inactive. Same read-out and setting: under `Nc1nc(N)c2c(Sc3ccc(F)cc3)cccc2n1` stands “inactive”. The same measure, in the same setting: the result for `CN=C(N)c1ccc(NC(=O)C=Cc2ccc(C(=O)Nc3ccc(C(N)=NC)cc3)cc2)cc1` reads “inactive”; that for `CC(=O)Oc1c(Cl)c(C)nc(C)c1-c1ccc(Oc2ccc(Cl)cc2)cc1`, “inactive”.

As to `NC(N)=NC(=O)Nc1cc(Br)c(Cl)c(C(F)(F)F)c1`, the result was inactive. For the molecule `Cc1nc2nc(N)nc(N)c2c(C)c1Cc1ccc([N+](=O)[O-])cc1`, the outcome was inactive.

Regarding `CN(C)S(=O)(=O)n1ccc2c3c(N)nc(N)nc3ccc21`, the outcome was inactive. The same measure, in the same setting: the result for `NC(=NCC1CC1c1ccccc1)c1cccc(C(N)=NCC2CC2c2ccccc2)n1` (stereo not drawn) reads “inactive”; that for `CCCN(c1ccc(O)c(CN2CCCCC2)c1)c1ccc([N+](=O)[O-])cn1`, “inactive”; that for `CCc1ccc(Cc2cnc3nc(N)nc(N)c3c2C)cc1`, “inactive”. On the same count and under the same terms, the result for `CCNCCCC(C)Nc1ccnc2cc(Cl)ccc12` (stereo not drawn) reads “inactive”; that for `c1ccc(CN2CCN(CCCCNc3c4ccccc4nc4ccccc34)CC2)cc1`, “inactive”.

For `Cc1nc2ccc(S(=O)(=O)Nc3ccc(C(=O)N[C@@H](CCC(=O)O)C(=O)O)cc3)cc2c(=O)[nH]1`, the outcome was inactive. On the same count and under the same terms, under `CC(C)(C)c1ccc(-c2nnc(N)nc2N)cc1` stands “inactive”. The same measure, in the same setting: the result for `CCC(=C(CC)c1ccc(O)c(CNC2CCCCC2)c1)c1ccc(O)c(CNC2CCCCC2)c1` reads “inactive”. As for `Cc1[nH]c(C)c(-c2ccc(Oc3ccc(Cl)cc3)cc2)c(=O)c1I`, the result was inactive. As to `Nc1nc(N)c2c3c(ccc2n1)NCCC3`, the outcome was inactive.

In the case of `Cc1[nH]c(C)c(-c2ccc(Oc3ccc(Cl)cc3)c(Cl)c2)c(=O)c1Br`, the result was inactive. Same read-out and setting: the result for `CCN(CC)CCNc1cc(C)nc(/N=C(\N)Nc2ccc(Cl)cc2)n1` reads “inactive”; that for `CC(C)CNc1nc(N)nc2ccc3c(ccn3CC(C)C)c12`, “inactive”.

`CCNC(=O)CCc1cccc(Br)c1`: the result was inactive.

Another experiment addresses Plasmodium falciparum protein kinase 6 (PK6, PF3D7_1337100) (UniProt Q8IDW1). Briefly: PfPK6 kinase inhibitors, biochemical, TCAMS library (AID 1159586). As to conditions: recombinant PfPK6, Kinase-Glo ATP depletion luminescence.
With `Nc1nc(N)c2c(Oc3ccc(Cl)c(Cl)c3)cccc2n1`, the outcome was inactive. On to `COc1ccc(OC)c(Cc2c(C)nc3nc(N)nc(N)c3c2C)c1`, for which the result was inactive. `CC(C)(C)c1ccc(-c2nc3c(ccc4nc(N)nc(N)c43)[nH]2)cc1`: the result was inactive. Same read-out and setting: under `CC(=O)Nc1ccc(OCCCCCOc2ccc(NC(C)=O)cc2Cl)c(Cl)c1` stands “inactive”; under `CCOc1cc(Cc2cnc(N)nc2N)ccc1OC`, “inactive”. The same measure, in the same setting: the result for `CCCCNCc1ccc(OCc2cccc(COc3ccc(CNCCCC)cc3I)c2)c(I)c1` reads “inactive”. As to `COc1cc(Cc2cnc(N)nc2N)cc(OCCCCc2ccc([N+](=O)[O-])cc2)c1OC`, the outcome was inactive. For the molecule `CC(C)c1ccc2c(c1)C(=O)c1ccc(C(=O)O)cc1S2(=O)=O`, the result was inactive.

In the case of `Nc1ncc(-c2ccc(S(=O)(=O)Nc3ccc(C(=O)N[C@@H](CCC(=O)O)C(=O)O)cc3)cc2)c(=O)[nH]1`, the result was inactive. On the same count and under the same terms, under `Cn1c(=N)cc(-c2cccc(I)c2)c2c(=O)[nH]c(N)nc21` stands “inactive”; under `Nc1nc(N)c2c(ccc3c2ccn3Cc2ccc(Br)cc2)n1`, “inactive”. Same read-out and setting: under `COc1ccc(OC)c(CC2c3ccc(Br)c(O)c3CCN2C)c1` (stereo not drawn) stands “inactive”; under `Oc1cc2ccccc2cc1CNC1CCCCC1`, “inactive”. Turning to `COc1ccccc1-c1nc2c(ccc3nc(N)nc(N)c32)[nH]1`, the outcome was inactive. Regarding `Nc1nc(N)c2c(Oc3cc(Cl)c(Cl)c(Cl)c3)cccc2n1`, the outcome was inactive. The same measure, in the same setting: under `Cc1nc(C)c(-c2ccc(Oc3ccc(OC(F)(F)F)cc3)cc2)c(OC(=O)c2ccc(CN(C)C)cc2)c1Cl` stands “inactive”. Take `CN(C)S(=O)(=O)n1ncc2c3c(N)nc(N)nc3ccc21`: the result was inactive. `NC(N)=NC(=O)Nc1cc(F)c(Cl)c(Cl)c1`: the outcome was inactive. `Cc1nc(C)c(-c2ccc(Oc3ccc(OC(F)(F)F)cc3)cc2)c(OC(=O)c2ccccc2)c1Cl`: the result was inactive. On the same count and under the same terms, the result for `Nc1nc(N)c2c(Sc3ccc(F)cc3)cccc2n1` reads “inactive”; that for `CN=C(N)c1ccc(NC(=O)C=Cc2ccc(C(=O)Nc3ccc(C(N)=NC)cc3)cc2)cc1`, “inactive”; that for `CC(=O)Oc1c(Cl)c(C)nc(C)c1-c1ccc(Oc2ccc(Cl)cc2)cc1`, “inactive”. Same read-out and setting: the result for `NC(N)=NC(=O)Nc1cc(Br)c(Cl)c(C(F)(F)F)c1` reads “inactive”; that for `Cc1nc2nc(N)nc(N)c2c(C)c1Cc1ccc([N+](=O)[O-])cc1`, “inactive”.

Regarding `CN(C)S(=O)(=O)n1ccc2c3c(N)nc(N)nc3ccc21`, the outcome was inactive.

`NC(=NCC1CC1c1ccccc1)c1cccc(C(N)=NCC2CC2c2ccccc2)n1` (stereo not drawn): the outcome was inactive.
